Test results reported in PubChem BioAssay.
Activity calls are given as the source filed them.

Legend:
[1] = small molecules captured by biotinylated probe aFSTL3 – biochemical, small-molecule microarray, fluorescence 635/667, stem cell growth factor project, primary screen (AID 1064); conditions: higher = more signal;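 further: measures binding of the biotinylated anti-FSTL3 antibody to printed compounds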
[2] = binders from COS7 lysate, DM2A8 probe, primary screen, torsin A project, cell lysate, small-molecule microarray, fluorescence 635/667 (AID 1065); conditions: higher = more signal, COS7 lysate expressing mutant human TOR1A
[3] = small molecules captured by biotinylated probe aFGF2 – biochemical, small-molecule microarray, fluorescence 635/667, stem cell growth factor project, primary screen (AID 1067); conditions: higher = more signal;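 further: measures binding of biotinylated aFGF2 protein to printed compounds on slides; z-score merges feature fluorescence and signal-to-noise across triplicate slides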
[4] = small molecules captured by biotinylated probe aFGF10 – biochemical, small-molecule microarray, fluorescence 635/667, stem cell growth factor project, primary screen (AID 1071); conditions: higher = more signal;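 further: score merges 667 nm spot intensity and signal to noise from triplicate slides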
[5] = target: Neurogenic locus notch homolog protein 2 (Homo sapiens) (UniProt Q04721); experiment: small molecules binding Notch2 protein – biochemical, small-molecule microarray, 635 nm fluorescence, stem cell growth factors, primary screen (AID 1073); conditions: higher = more signal
[6] = target: Pro-neuregulin-1, membrane-bound isoform (Homo sapiens) (UniProt Q02297); experiment: small molecules binding neuregulin-1 protein – biochemical, small-molecule microarray, fluorescence 635/667, psychiatric disease protein project, primary screen (AID 1075); conditions: NRG1 binding, 635 nm fluorescence, higher = more signal;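 further: score combines 667 nm spot fluorescence with signal to noise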
[7] = system: Neuregulin-1 EGF-like domain; experiment: small molecules binding NRG1 EGF domain – biochemical, small-molecule microarray, 635 nm fluorescence, primary screen (AID 1081); conditions: higher = more signal;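 further: binding of the protein to compounds printed on small-molecule microarray slides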
[8] = FRG1 expression reporter modulators in myotubes – cell-based, C2C12 myotubes, firefly/Renilla luciferase, luminescence, FRG1 inhibition for FSHD, primary screen (AID 1084); conditions: FRG1 promoter luciferase, higher = more signal, called active from +8 up or from −8 down
[9] = small molecules captured by biotinylated probe aFST – biochemical, small-molecule microarray, fluorescence 635/667, stem cell growth factor project, primary screen (AID 1086); conditions: higher = more signal;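 further: score merges 667 nm fluorescence with signal-to-noise of each printed compound spot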
[10] = binders of probe aHhip on microarray, primary screen, stem cell growth factor project, biochemical, small-molecule microarray, fluorescence 635/667 (AID 1087); conditions: higher = more signal;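 further: score merges spot fluorescence at 667nm with spot signal to noise ratio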
[11] = system: PRMT1 (protein arginine N-methyltransferase 1); experiment: small molecules binding arginine methyltransferase PRMT1 – biochemical, small-molecule microarray, 635 nm fluorescence, primary screen (AID 1088); conditions: higher = more signal;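 further: binding of Prmt1 protein to compounds spotted on small-molecule microarray slides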
[12] = growth effects on S. cerevisiae YJM789 – YJM789 clinical isolate, OD600, 24 h, basal, primary screen (AID 1089); conditions: higher = more signal, called active from +8 up or from −8 down;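 further: growth of clinical yeast isolate S. cerevisiae YJM 789 seeded 1000 cells per well; test concentration not given here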
[13] = S. pombe growth modifiers, basal conditions – strain 972, OD600, 24 h, no modulator, primary screen (AID 1090);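 further: basal condition with compound alone and no growth modifier present; test concentration not given here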; conditions: S. pombe 972 growth, higher = more signal, called active from +8 up or from −8 down
[14] = budding yeast growth modifiers under rapamycin – strain BY4716, OD600, 96 h, primary screen (AID 1091); further: test concentration not given here; conditions: S. cerevisiae BY4716 + rapamycin, higher = more signal, called active from +8 up or from −8 down
[15] = target: Torsin-1A-interacting protein 2 (Homo sapiens) (UniProt Q8NFQ8); experiment: small molecules binding lysate-expressed LULL1 – cell lysate, human LULL1 lysate, 635/667 nm fluorescence, primary screen (AID 1092); conditions: small-molecule microarray, hLULL1 lysate binding, 635 nm fluorescence; higher = more signal;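 further: probe is lysate of COS7 cells overexpressing human LULL1; score merges per-feature 667 nm fluorescence with signal-to-noise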
[16] = optical density change of DRC41 E. coli – strain DRC41, OD650, 24 h, E. coli filamentation project, primary screen (AID 1093);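 further: MC1000 strain lacking acrAB efflux and sulA so SOS filamentation is blocked; test concentration not given here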; conditions: E. coli DRC41 growth, higher = more signal, called active from +8 up or from −8 down
[17] = probe aLefty2 binding to arrayed compounds – biochemical, biotinylated probe, 635/667 nm fluorescence, primary screen (AID 1094); conditions: small-molecule microarray, higher = more signal;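 further: score merges spot fluorescence near 667 nm with spot signal-to-noise ratio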
[18] = system: Noggin (protein binding on small-molecule microarray); experiment: small molecules binding Noggin protein – biochemical, 635/667 nm fluorescence, primary screen (AID 1095); conditions: 635 nm fluorescence, higher = more signal;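 further: score merges 667 nm feature fluorescence with signal to noise over triplicate slides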
[19] = target: Neurogenic locus notch homolog protein 3 (Homo sapiens) (UniProt Q9UM47); experiment: small molecules binding NOTCH3 protein – biochemical, 635/667 nm fluorescence, primary screen (AID 1096); conditions: small-molecule microarray, 635 nm fluorescence, higher = more signal
[20] = probe aEGFR binding to arrayed compounds – biochemical, biotinylated probe, 635/667 nm fluorescence, primary screen (AID 1097); conditions: small-molecule microarray, higher = more signal;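 further: probe is a biotinylated anti-EGFR antibody binding compounds printed on slides; score combines fluorescence near 667 nm and signal to noise of each spot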

Neurogenic locus notch homolog protein 3 (Homo sapiens), sequence (Q9UM47 whole entry, looked up): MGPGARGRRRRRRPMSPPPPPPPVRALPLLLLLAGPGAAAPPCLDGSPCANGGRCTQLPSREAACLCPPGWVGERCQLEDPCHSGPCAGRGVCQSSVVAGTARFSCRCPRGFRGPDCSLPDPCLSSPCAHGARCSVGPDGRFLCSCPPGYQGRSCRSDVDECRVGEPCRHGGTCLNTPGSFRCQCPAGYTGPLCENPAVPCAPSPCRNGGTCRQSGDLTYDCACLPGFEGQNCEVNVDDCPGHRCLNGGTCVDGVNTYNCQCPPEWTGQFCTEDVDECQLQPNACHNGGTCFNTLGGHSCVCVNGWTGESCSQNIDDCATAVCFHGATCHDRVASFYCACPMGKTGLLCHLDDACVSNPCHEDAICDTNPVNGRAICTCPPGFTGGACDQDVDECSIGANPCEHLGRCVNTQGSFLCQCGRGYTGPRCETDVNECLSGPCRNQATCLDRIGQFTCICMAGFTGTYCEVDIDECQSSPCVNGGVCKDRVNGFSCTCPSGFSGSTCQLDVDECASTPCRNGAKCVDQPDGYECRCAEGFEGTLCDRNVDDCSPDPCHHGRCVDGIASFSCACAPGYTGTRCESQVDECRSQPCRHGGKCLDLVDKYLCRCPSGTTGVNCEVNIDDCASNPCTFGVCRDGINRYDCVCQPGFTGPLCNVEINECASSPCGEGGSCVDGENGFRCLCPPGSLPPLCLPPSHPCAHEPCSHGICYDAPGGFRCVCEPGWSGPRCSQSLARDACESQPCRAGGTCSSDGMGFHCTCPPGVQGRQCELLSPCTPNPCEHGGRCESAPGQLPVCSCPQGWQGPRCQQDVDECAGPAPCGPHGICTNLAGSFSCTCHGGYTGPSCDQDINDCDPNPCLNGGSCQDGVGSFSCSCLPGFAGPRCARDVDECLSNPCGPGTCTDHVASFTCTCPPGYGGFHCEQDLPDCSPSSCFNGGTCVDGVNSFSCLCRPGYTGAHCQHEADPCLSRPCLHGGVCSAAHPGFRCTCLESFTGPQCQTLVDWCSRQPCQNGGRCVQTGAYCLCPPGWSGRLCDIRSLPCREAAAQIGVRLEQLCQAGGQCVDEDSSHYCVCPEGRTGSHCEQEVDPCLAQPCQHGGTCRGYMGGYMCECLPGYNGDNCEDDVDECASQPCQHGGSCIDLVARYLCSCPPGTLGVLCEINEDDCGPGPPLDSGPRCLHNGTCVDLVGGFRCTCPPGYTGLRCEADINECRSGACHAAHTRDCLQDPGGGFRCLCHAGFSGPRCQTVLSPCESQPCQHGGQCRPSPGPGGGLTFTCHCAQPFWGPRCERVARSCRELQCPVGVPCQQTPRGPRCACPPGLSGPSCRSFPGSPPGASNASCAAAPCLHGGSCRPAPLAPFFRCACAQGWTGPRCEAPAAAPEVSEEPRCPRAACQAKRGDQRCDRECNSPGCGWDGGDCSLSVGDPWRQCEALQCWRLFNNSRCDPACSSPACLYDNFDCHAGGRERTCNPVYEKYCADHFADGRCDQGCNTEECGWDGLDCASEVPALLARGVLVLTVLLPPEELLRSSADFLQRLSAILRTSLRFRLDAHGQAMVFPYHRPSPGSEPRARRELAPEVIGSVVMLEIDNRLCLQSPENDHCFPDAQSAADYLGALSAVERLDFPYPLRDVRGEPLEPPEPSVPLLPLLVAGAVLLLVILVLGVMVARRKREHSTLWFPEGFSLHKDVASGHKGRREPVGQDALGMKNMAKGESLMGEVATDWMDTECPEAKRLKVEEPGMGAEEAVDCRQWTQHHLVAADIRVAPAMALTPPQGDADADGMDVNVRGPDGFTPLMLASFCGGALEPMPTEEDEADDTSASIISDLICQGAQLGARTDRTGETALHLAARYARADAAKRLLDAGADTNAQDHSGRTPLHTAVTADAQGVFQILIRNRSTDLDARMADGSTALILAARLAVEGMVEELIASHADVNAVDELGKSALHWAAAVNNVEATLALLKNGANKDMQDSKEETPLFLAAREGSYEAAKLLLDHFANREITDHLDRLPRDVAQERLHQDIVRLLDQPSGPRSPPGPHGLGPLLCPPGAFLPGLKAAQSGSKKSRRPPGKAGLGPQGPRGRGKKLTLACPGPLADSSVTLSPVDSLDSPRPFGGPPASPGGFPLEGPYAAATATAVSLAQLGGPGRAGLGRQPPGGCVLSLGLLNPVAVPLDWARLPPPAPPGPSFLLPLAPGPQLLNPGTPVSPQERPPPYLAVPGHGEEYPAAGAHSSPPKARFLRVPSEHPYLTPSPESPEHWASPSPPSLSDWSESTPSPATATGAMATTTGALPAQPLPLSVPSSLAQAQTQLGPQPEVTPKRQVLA
Pro-neuregulin-1, membrane-bound isoform (Homo sapiens), sequence (Q02297 whole entry, looked up, the tested form may be a part, canonical isoform): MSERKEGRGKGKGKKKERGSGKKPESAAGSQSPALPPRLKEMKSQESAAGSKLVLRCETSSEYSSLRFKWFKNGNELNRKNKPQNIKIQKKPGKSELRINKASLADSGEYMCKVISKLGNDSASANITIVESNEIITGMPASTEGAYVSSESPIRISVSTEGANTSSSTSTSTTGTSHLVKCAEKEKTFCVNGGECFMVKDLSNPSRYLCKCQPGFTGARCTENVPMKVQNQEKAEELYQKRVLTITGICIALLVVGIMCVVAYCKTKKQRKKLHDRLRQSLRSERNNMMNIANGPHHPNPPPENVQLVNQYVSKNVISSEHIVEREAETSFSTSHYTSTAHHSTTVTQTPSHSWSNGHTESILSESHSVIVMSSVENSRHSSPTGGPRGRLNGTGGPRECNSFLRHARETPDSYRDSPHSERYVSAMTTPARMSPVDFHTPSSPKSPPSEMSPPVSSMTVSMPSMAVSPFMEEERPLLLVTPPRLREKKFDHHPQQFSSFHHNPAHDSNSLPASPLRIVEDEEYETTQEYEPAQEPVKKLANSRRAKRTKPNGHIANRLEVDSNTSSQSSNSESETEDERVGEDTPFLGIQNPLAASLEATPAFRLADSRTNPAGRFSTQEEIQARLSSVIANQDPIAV
Torsin-1A-interacting protein 2 (Homo sapiens), sequence (Q8NFQ8 whole entry, looked up): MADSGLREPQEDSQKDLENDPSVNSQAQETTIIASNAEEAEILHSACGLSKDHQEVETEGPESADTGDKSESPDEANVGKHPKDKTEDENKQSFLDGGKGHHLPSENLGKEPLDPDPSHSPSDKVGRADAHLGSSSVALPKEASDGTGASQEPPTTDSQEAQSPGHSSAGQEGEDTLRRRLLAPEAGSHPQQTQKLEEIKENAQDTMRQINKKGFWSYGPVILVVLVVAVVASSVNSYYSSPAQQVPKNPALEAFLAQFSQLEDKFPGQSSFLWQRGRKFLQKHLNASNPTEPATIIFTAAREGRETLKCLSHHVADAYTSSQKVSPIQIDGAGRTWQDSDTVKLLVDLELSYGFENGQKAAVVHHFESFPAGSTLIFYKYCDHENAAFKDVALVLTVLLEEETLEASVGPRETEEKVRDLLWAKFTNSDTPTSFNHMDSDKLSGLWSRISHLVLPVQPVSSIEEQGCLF

SMILES | composite z-score [1] | composite z-score [2] | composite z-score [3] | composite z-score [4] | composite z-score [5] | composite z-score [6] | composite z-score [7] | z-score [8] | composite z-score [9] | composite z-score [10] | composite z-score [11] | z-score [12] | z-score [13] | z-score [14] | composite z-score [15] | z-score [16] | composite z-score [17] | composite z-score [18] | composite z-score [19] | composite z-score [20]
CC(=O)OC[C@H]1O[C@H](C#CCC2CCCCC2)C=C[C@@H]1OC(C)=O | -0.785 | 0.547 | -0.0739 | 0.494 | 0.207 | 0.833 | 0.828 | 1.23 (inactive) | -0.0607 | -0.0618 | 1.18 | 0.877 (inactive) | -15.5 (active) | -0.525 (inactive) | 1.17 | 1.1 (inactive) | -0.194 | 0.598 | 0.568 | 0.0698
O=C1[C@H]2[C@H]3[C@H](O)[C@H](O)CC(=NOC[C@@H](O)COCc4ccco4)[C@@H]3CC[C@H]2C(=O)N1c1cccc(Oc2ccccc2)c1 | -0.424 | -0.78 | -0.172 | -0.177 | -1.08 | -0.628 | -0.554 | -0.0105 (inactive) | -0.465 | -0.179 | -0.76 | 0.321 (inactive) | -0.512 (inactive) | -0.86 (inactive) | -0.75 | 0.0129 (inactive) | 0.0474 | 0.0054 | -0.487 | -0.156
CC(C)CN1CCc2nc(-c3ccccc3)c3c(c2C1)CO[C@@H](C)C3 | -0.277 | 0.306 | -0.0291 | 0.923 | 1.31 | 0.43 | 0.846 | 0.955 (inactive) | 0.147 | -0.16 | 1.42 | -0.319 (inactive) | 0.218 (inactive) | -0.0674 (inactive) | 1.71 | 0.801 (inactive) | -0.145 | 1.5 | 1.08 | 0.0914
CCOC(=O)[C@H](Cc1ccccc1)NC(=O)CCC1CC(OC(=O)NCc2cccc3ccccc23)CC2(CCCC(COC(=O)NCC3CCCCC3)O2)O1 (stereo not given in full) | -0.421 | 0.979 | -0.154 | 0.183 | 0.595 | 0.619 | 0.994 | 0.0184 (inactive) | 0.253 | 0.102 | 1.41 | -0.617 (inactive) | -0.174 (inactive) | -0.445 (inactive) | 1.4 | -0.448 (inactive) | -0.117 | 0.926 | 1.14 | -0.0381
CCOC(=O)NN=C1C[C@@H](O)[C@@H](O)[C@@H]2[C@@H]3C(=O)N(c4ccc(F)cc4F)C(=O)[C@@H]3CC[C@H]12 | -0.496 | 0.364 | -0.0131 | 0.202 | 0.501 | -0.0227 | 0.158 | 0.816 (inactive) | 0.411 | -0.137 | -0.334 | -0.01 (inactive) | -0.816 (inactive) | -0.155 (inactive) | -0.35 | 0.786 (inactive) | -0.185 | 0.555 | 0.625 | 0.021
CCOC(=O)[C@H](Cc1ccccc1)NC(=O)CCC1CC(OC(=O)NCc2ccc3c(c2)OCO3)CC2(CCCC(COC(=O)NCCCN3CCCC3=O)O2)O1 (stereo not given in full) | -0.578 | 0.163 | -0.0001 | 0.377 | 1.06 | 0.503 | 0.85 | 1.5 (inactive) | 0.827 | -0.248 | 1.55 | -0.395 (inactive) | 0.0418 (inactive) | -0.0655 (inactive) | 2.08 | 0.187 (inactive) | -0.117 | 0.579 | 1 | -0.02
COc1ccc(-c2cnnc(CCCn3ccnc3-c3ccccc3)n2)cc1 | -0.368 | 1.45 | -0.121 | 0.763 | 0.426 | 0.278 | 0.585 | 0.64 (inactive) | 0.117 | -0.12 | 0.576 | -0.128 (inactive) | -0.513 (inactive) | 1.36 (inactive) | 0.662 | 0.222 (inactive) | -0.125 | 0.592 | 0.876 | 0.137
COc1ccc(O[C@H]2C=C[C@@H](c3ccccc3)O[C@@H]2CON=C(C)CCN2CCCc3nc(C)c(C)cc32)cc1 | -0.353 | 0.0823 | -0.0812 | 0.076 | 0.476 | 0.626 | 0.954 | -0.303 (inactive) | 0.698 | -0.0328 | 1.42 | -0.571 (inactive) | -0.739 (inactive) | -0.706 (inactive) | 1.56 | 0.766 (inactive) | -0.0511 | 0.485 | 1.02 | -0.0531
CO[C@@H]1[C@H](O)CO[C@H]1C=Cc1ccccc1 | -0.392 | -0.0641 | -0.0715 | 0.211 | 0.128 | 0.206 | 0.874 | -0.253 (inactive) | 0.228 | -0.283 | 0.524 | 0.335 (inactive) | -1.14 (inactive) | -0.376 (inactive) | 0.363 | 0.447 (inactive) | -0.0895 | 0.396 | 0.0872 | -0.0581
C[C@@H]1CC[C@H]2C(=O)N3[C@@H](CC[C@@H](C)[C@@H]3c3ccc(Br)cc3)C(=O)N2[C@H]1c1ccc(Br)cc1 | -0.241 | 0.318 | -0.131 | 0.3 | 0.599 | -0.0193 | 0.354 | -0.469 (inactive) | 0.343 | -0.173 | -0.455 | -0.275 (inactive) | -4.1 (inactive) | 0.805 (inactive) | 0.241 | -0.19 (inactive) | -0.0865 | 0.259 | 0.305 | -0.0987
